# Test results: PubChem BioAssay
# The other results are listed elsewhere or left out. A number with no mark means an inactive call. The source made the active and inactive calls.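 How the source made its calls, unless noted: active means mean inhibition above about 50% in the one-dose retest (limit read from the data); inactive means the rest.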
# Assays:
# [1] = target: Sentrin-specific protease 8 (Homo sapiens) (UniProt Q96LD8); experiment: SENP8 protease inhibitors, retest, confirmation, biochemical, luminescence, single concentration (AID 488912;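 active means mean inhibition across replicates above about 50%, limit read from the data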); settings: Recombinant SENP8, Z-RLRGG-aminoluciferin luminescence, 60 min; at 12.5 µM; stronger effect = higher value
# Sentrin-specific protease 8 (Homo sapiens), sequence (Q96LD8 whole entry, looked up): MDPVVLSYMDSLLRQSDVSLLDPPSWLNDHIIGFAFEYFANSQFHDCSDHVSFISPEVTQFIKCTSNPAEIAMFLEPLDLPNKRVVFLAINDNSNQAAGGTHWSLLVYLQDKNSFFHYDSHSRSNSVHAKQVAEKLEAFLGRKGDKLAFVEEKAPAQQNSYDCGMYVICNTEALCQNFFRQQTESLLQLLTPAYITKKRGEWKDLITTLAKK
# [2] = target: Sentrin-specific protease 6 (Homo sapiens) (UniProt Q9GZR1); experiment: SENP6 protease inhibitors, confirmation, biochemical, luminescence, single concentration (AID 488915); settings: recombinant SENP6, Z-RLRGG-aminoluciferin luminescence; at 12.5 µM; stronger effect = higher value
# Sentrin-specific protease 6 (Homo sapiens), sequence (Q9GZR1 628-1112 limits assumed): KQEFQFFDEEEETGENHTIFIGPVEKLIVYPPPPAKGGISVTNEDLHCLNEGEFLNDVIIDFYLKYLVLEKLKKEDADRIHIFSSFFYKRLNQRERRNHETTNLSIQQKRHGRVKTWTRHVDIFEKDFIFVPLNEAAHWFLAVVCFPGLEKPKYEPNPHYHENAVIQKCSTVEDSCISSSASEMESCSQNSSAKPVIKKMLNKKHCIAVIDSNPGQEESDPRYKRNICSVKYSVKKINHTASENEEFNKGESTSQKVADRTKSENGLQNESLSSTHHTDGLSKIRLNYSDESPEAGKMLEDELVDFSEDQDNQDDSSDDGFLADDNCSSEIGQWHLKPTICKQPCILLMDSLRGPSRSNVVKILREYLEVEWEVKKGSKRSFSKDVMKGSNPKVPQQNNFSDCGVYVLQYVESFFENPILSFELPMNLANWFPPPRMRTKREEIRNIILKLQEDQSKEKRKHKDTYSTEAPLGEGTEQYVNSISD
# [3] = target: Sentrin-specific protease 7 (Homo sapiens) (UniProt Q9BQF6); experiment: SENP7 protease inhibitors, retest, confirmation, biochemical, luminescence, single concentration (AID 488917); settings: recombinant SENP7, Z-RLRGG-aminoluciferin luminescence, 40 min; at 12.5 µM; stronger effect = higher value
# Sentrin-specific protease 7 (Homo sapiens), sequence (Q9BQF6 706-1050 limits assumed): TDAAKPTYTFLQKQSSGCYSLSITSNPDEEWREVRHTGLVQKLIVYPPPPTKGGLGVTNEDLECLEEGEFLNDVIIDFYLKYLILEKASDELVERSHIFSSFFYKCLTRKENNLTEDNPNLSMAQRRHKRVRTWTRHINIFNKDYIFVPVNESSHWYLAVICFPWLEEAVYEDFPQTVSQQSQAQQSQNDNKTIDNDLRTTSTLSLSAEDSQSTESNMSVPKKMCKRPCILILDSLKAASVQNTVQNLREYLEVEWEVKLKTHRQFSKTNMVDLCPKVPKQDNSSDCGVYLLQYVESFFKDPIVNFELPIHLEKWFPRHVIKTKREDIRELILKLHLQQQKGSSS
# [4] = target: Caspase-3 (Homo sapiens) (UniProt P42574); experiment: caspase-3 protease inhibitors, confirmation, selectivity assay for SENP inhibitor project, biochemical, single concentration (AID 488918;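 active means mean inhibition above about 50%, limit read from the data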;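 further: plate controls were enzyme with DMSO for no effect and wells without caspase-3 for full effect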); settings: purified caspase-3, Z-DEVD-aminoluciferin luminescence, 60 min; at 12.5 µM; stronger effect = higher value
# Caspase-3 (Homo sapiens), sequence (P42574 28-227 limits assumed): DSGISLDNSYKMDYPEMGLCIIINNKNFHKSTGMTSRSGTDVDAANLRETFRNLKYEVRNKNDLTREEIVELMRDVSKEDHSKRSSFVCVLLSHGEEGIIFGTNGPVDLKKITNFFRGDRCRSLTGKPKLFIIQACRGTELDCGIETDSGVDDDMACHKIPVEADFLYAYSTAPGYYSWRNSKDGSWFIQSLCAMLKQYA
# [5] = luciferase luminescence interference by compounds, confirmation, artefact control for SENP inhibitor project, biochemical, single concentration, SENP8 reaction pre-completed (AID 488919;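 active means mean inhibition above about 50% when retested at one dose, limit read from the data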;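 further: plate controls were DMSO wells with completed reaction for no effect and substrate without enzyme for full effect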); settings: Pre-incubated SENP8/Z-RLRGG-aminoluciferin, at 12.5 µM, stronger effect = higher value
Compound,inhibition [1],inhibition [2],inhibition [3],inhibition [4],inhibition [5]
COc1ccccc1OCc1nc2ccccc2s1,96.7% (active),97.3% (active),102% (active),96% (active),95.3% (active)
Cc1ccc(-n2ncc3c(Nc4cccc(C(=O)O)c4)ncnc32)cc1,93.9% (active),98.1% (active),102% (active),44.3%,83.5% (active)
O=C(Nc1ncc([N+](=O)[O-])s1)C1COc2ccccc2O1 (stereo not given),98.8% (active),99.8% (active),103% (active),98.4% (active),48.6%
O=C(Nc1ccccc1)Nc1ccccc1C(=O)NCc1ccco1,2.7%,60.7% (active),85.6% (active),63.9% (active),66.7% (active)
Cc1cc(C(=O)Nc2nnc(C3CC3)s2)c(C)s1,63.4% (active),80.8% (active),94.1% (active),83.7% (active),16.4%
Cc1cccc(OCC(=O)Nc2ccccc2F)c1,20.8%,30.1%,72.8% (active),62.7% (active),35.2%
